Our source for the growth values is PubChem BioAssay (NCI).

Some test systems named below: EKVX NSCLC; SN12C renal; UO-31 renal; CAKI-1 renal; A498 renal; CCRF-CEM leukemia; MOLT-4 leukemia; SR leukemia; RPMI-8226 leukemia; OVCAR-8 ovarian; OVCAR-5 ovarian; OVCAR-4 ovarian; SK-OV-3 ovarian; IGROV1 ovarian; OVCAR-3 ovarian; HS 578T breast; NCI/ADR-RES ovarian; T-47D breast; ACHN renal.
What all share (experiment): NCI-60 one-dose screen, 48 h (100 = growth as untreated, 0 = no growth, -100 = all killed)
What all share (details): 10 µM unless noted

This is part of a sample that, as a whole, favours compounds with a hit. Of some 83,000 tested, about 20% had one in any assay.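 Single-dose data. Exposure time 48 hours. Values below 10 considered active.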 Values without a mark were called inactive. Calls of active or inactive are those of the source.

For the compound `Cc1nc(-c2cc3ccccc3oc2=O)ccc1C(=O)/C=C/c1ccc(N2CCOCC2)cc1`, the growth was 86.6% in the assay on EKVX NSCLC; 83.8% in the assay on SN12C renal; 83.9% with UO-31 renal; 65.1% in the assay with CAKI-1 renal; 75.2% in the assay with A498 renal; 72.4% in the assay on CCRF-CEM leukemia. For the same compound, the growth is 66.1% in the assay with MOLT-4 leukemia; 26% in the assay on SR leukemia; 93.4% in the assay with RPMI-8226 leukemia; 81% with OVCAR-8 ovarian; 101% in the assay with OVCAR-5 ovarian; 72.4% with OVCAR-4 ovarian. The growth in the assay with SK-OV-3 ovarian was 88.7%; with IGROV1 ovarian, 82.6%; in the assay with OVCAR-3 ovarian it was 87%; in the assay on HS 578T breast, 59.7%; in the assay on NCI/ADR-RES ovarian it was 67.3%; in the assay on T-47D breast, 80.2%.
For the compound `Clc1ccc2oc3c(NCCCn4ccnc4)c4ccccc4nc3c2c1`, the growth with EKVX NSCLC was 73.8%; in the assay with SN12C renal it was 38.4%; in the assay on UO-31 renal, 30%; with CAKI-1 renal, 30.6%; in the assay on A498 renal, 14.3%; in the assay with CCRF-CEM leukemia it was 19.4%. In addition, the growth with MOLT-4 leukemia is 7.69% (active); with SR leukemia, -5.22% (active); in the assay on RPMI-8226 leukemia it was 37.6%; in the assay on OVCAR-8 ovarian, 43.4%; in the assay with OVCAR-5 ovarian, 50.1%; with OVCAR-4 ovarian, 63%. Further, the growth in the assay with SK-OV-3 ovarian is 93.9%; in the assay with IGROV1 ovarian, 36.5%; in the assay on OVCAR-3 ovarian it was 76.7%; in the assay on HS 578T breast, 61.7%; with NCI/ADR-RES ovarian, 41.2%; with T-47D breast it was 88.9%.
Take `Cc1nc(-c2cc3ccccc3oc2=O)ccc1C(=O)/C=C/c1ccccn1`: the growth in the assay on EKVX NSCLC is 84.3%; in the assay with SN12C renal, 47.5%; with UO-31 renal, 58%; with CAKI-1 renal, 60.6%; in the assay with A498 renal, 89.2%; in the assay with CCRF-CEM leukemia, 6.22% (active). For the same compound, the growth with MOLT-4 leukemia is 27.1%; in the assay on SR leukemia, -12.6% (active); in the assay on RPMI-8226 leukemia it was -36.3% (active); in the assay on OVCAR-8 ovarian, 69.3%; with OVCAR-5 ovarian, 60.7%; in the assay on OVCAR-4 ovarian, 85.2%. The growth was 116% with SK-OV-3 ovarian; 7% (active) with IGROV1 ovarian; 46.9% in the assay on OVCAR-3 ovarian; 80.3% in the assay with HS 578T breast; 77.4% in the assay with NCI/ADR-RES ovarian; 52.1% with T-47D breast.
In the case of `OC1CCc2c(-c3ccc4ncnc(N5CCc6cc(F)c(Cl)cc65)c4c3)cncc21` (stereo unspecified), the growth with EKVX NSCLC was 27.1%; with SN12C renal, 39.3%; with UO-31 renal, 19%; in the assay on ACHN renal, 18.6%; in the assay with A498 renal it was -13.1% (active); in the assay on CCRF-CEM leukemia, 40.3%. Besides, the growth is 21.9% with MOLT-4 leukemia; 47.9% in the assay with SR leukemia; 15.9% in the assay with RPMI-8226 leukemia; 52.9% in the assay on OVCAR-8 ovarian; 46.6% with OVCAR-5 ovarian; 56.1% with OVCAR-4 ovarian. Moreover, the growth is 58.1% in the assay on SK-OV-3 ovarian; -13.2% (active) in the assay on IGROV1 ovarian; 37.6% in the assay with OVCAR-3 ovarian; 27.8% in the assay with HS 578T breast; 51.1% with NCI/ADR-RES ovarian; 7.03% (active) in the assay with T-47D breast.
As to `COc1cc(-c2ccc3ncnc(NC(C)c4ccccc4)c3c2)cnc1OC` (stereo unspecified), the growth with EKVX NSCLC was 19.5%; with SN12C renal, 39.1%; with UO-31 renal, 19.1%; in the assay on ACHN renal, 21%; with CAKI-1 renal it was 16.4%; in the assay on A498 renal, -14.9% (active). For the same compound, the growth in the assay with CCRF-CEM leukemia was 56.3%; with MOLT-4 leukemia, 45.1%; with SR leukemia, 43.7%; with RPMI-8226 leukemia it was 26.5%; in the assay on OVCAR-5 ovarian, 42.8%; with OVCAR-4 ovarian, 49%. Also, the growth was 40.4% in the assay with SK-OV-3 ovarian; -23.2% (active) in the assay on IGROV1 ovarian; 25.2% in the assay on OVCAR-3 ovarian; 21.1% in the assay with HS 578T breast; 58.8% with NCI/ADR-RES ovarian; 1.57% (active) in the assay with T-47D breast.
Consider `O=C1Nc2cc(Cl)ccc2/C1=C\c1ccc(OCc2ccc([N+](=O)[O-])cc2)cc1`, for which the growth in the assay on EKVX NSCLC was 82.5%; with SN12C renal, 79.5%; in the assay with UO-31 renal it was 50.7%; in the assay on ACHN renal it was 43%; with CAKI-1 renal it was 64.6%; in the assay on A498 renal it was 81%. The growth with CCRF-CEM leukemia was 5.4% (active); with MOLT-4 leukemia, 97.4%; with SR leukemia, 87.5%; in the assay with RPMI-8226 leukemia, 55.6%; with OVCAR-5 ovarian, 93.3%; in the assay with OVCAR-4 ovarian it was 43.6%. For the same compound, the growth in the assay with SK-OV-3 ovarian is 98%; with IGROV1 ovarian, 64.5%; in the assay with OVCAR-3 ovarian, 87.8%; with HS 578T breast, 60.9%; in the assay on NCI/ADR-RES ovarian it was 73.3%; with T-47D breast it was 51.9%.
Take `CN(C)CCCOc1c2ccccc2nc2c1oc1ccc(Cl)cc12`: the growth was 12.4% in the assay with EKVX NSCLC; 12.4% with SN12C renal; 4.84% (active) with UO-31 renal; 1.64% (active) in the assay on ACHN renal; -6.15% (active) with A498 renal; 16.8% in the assay with CCRF-CEM leukemia. Further, the growth was -1.53% (active) in the assay on MOLT-4 leukemia; -26.7% (active) in the assay with SR leukemia; -20.8% (active) in the assay with RPMI-8226 leukemia; 16.4% in the assay with OVCAR-8 ovarian; 12.4% in the assay with OVCAR-5 ovarian; 17.3% in the assay on OVCAR-4 ovarian. The growth is 20.5% in the assay on SK-OV-3 ovarian; -5.97% (active) with IGROV1 ovarian; 22% in the assay on OVCAR-3 ovarian; 25.7% in the assay on HS 578T breast; 3.58% (active) in the assay with NCI/ADR-RES ovarian; 31.2% in the assay on T-47D breast.
